Unmarked numbers belong to inactive results. How the calls were made is not given here.
These molecules were tested against Pantothenate synthetase (Mycobacterium tuberculosis (strain ATCC 25618 / H37Rv)) (UniProt P9WIL5) (assay: Coupled enzyme confirmation of inhibitors against recombinant Mtb PanC (AID 375;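 further: 0% = full reaction with vehicle and 100% = no enzyme background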)). Conditions: coupled enzyme assay; at 10 µM, active compounds read high.
Sequence of Pantothenate synthetase (Mycobacterium tuberculosis (strain ATCC 25618 / H37Rv)) (P9WIL5 whole entry, looked up): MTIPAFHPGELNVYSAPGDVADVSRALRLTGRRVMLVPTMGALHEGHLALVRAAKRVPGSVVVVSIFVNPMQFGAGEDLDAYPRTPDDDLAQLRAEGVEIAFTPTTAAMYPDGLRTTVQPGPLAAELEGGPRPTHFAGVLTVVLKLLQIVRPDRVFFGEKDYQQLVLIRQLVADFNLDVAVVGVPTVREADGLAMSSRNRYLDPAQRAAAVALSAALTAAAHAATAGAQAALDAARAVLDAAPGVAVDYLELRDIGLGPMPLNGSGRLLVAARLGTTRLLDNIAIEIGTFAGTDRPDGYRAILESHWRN

Row | SMILES | inhibition [%]
1 | Cc1cccc(N2CCN(Cc3c(C)n(C)n(-c4ccccc4)c3=O)CC2)c1C | 0
2 | C=CCn1cnc2c(c1=O)c1nc3ccccc3nc1n2-c1ccc(C)cc1 | 0
3 | CN(C)c1nc(N)nc(-c2nc3ccccc3s2)n1 | 0
4 | COC(=O)c1nc(N)sc1-c1ccccc1 | 0
5 | O=C(OCc1cccs1)c1ccccc1NS(=O)(=O)c1ccc2c(c1)OCCO2 | 0
6 | Cn1c2c(c(=O)[nH]c1=O)C(NC(=O)c1ccco1)(C(F)(F)F)C(=O)N2 (stereo not given) | 0
7 | Cc1cc(=O)[nH]c2c1cnn2Cc1ccccc1 | 1
8 | COc1cccc(-c2nnc(SCC(N)=O)n2-c2ccc(Cl)cc2)c1 | 0
9 | CC(=O)Nc1c(O)nc(SCC(=O)Nc2nnc(CC(C)C)s2)[nH]c1=O | 9
10 | O=C(Nc1ccon1)c1csc2c1CCCC2 | 6
11 | Cc1cccc(-n2nnnc2SCc2csc(-c3ccccc3)n2)c1 | 0
12 | COc1ccc2cc(C#N)c(N3CCN(Cc4nnnn4CCC(C)C)CC3)nc2c1 | 8
13 | c1ccc(CN2C3=NCCCN3c3ccccc32)cc1 | 0
14 | CCOC(=O)CNc1ccc2c(c1)OCO2 | 0
15 | COc1cccc(NS(=O)(=O)c2cc(C)sc2C)c1 | 0
16 | O=C1NC(=O)C(CC(=O)N(c2ccccc2)C2(C(=O)NC3CCCC3)CCCCC2)N1 (stereo not given) | 2
17 | Nc1nc(N2CCCCC2)nc(N(c2ccccc2)c2ccccc2)n1 | 3
18 | CCC1(C(=O)OC)NC(c2cccc(F)c2)C2C(=O)N(C)C(=O)C21 (stereo not given) | 3
19 | CCOc1ccc2ccccc2c1C(=O)N1CCN(c2ccccc2)CC1 | 9
20 | Cc1cc2nc(C3CCN(CC4COc5ccccc5O4)CC3)[nH]c2cc1C (stereo not given) | 6

Row | SMILES | inhibition [%]
21 | O=C(CSc1nnc(-c2ccccc2F)o1)OCc1ccccc1 | 0
22 | CCCN(CCC)CCNC(=O)c1cc2c(=O)n(C)c3ccccc3c2n1C | 0
23 | N#Cc1c(N)oc(-c2cccs2)c1-c1cccs1 | 1
24 | CC(C)CC(=O)Nc1ccccc1-c1nnn(CC(=O)N2CCOCC2)n1 | 0
25 | c1ccc(-c2cn3c4c(sc3n2)CCCC4)cc1 | 3
26 | CCOC(=O)c1c(C)[nH]c(C=Nc2ccccc2)c1O | 0
27 | Cc1ccccc1Cn1ccc(NC(=O)c2onc(C)c2Cl)n1 | 0
28 | c1ccc(-n2ncc3c(NCc4cccs4)ncnc32)cc1 | 0
29 | COc1ccccc1NC(=O)C1=C(C)NC(SCC(=O)c2ccc(C)cc2)=C(C#N)C1c1ccco1 (stereo not given) | 0
30 | CCN(Cc1cc2ccccc2[nH]c1=O)S(=O)(=O)c1ccccc1 | 0
31 | CC(C)CCNC(=O)NC(=O)CSc1nnc(-c2ccccc2Br)o1 | 1
32 | CC1=C(C(=O)Nc2ccccc2)C(c2ccccn2)n2nc(CCCO)nc2N1 (stereo not given) | 7
33 | Cc1ccc(NC(=O)COC(=O)c2ccn(C)n2)cc1 | 0
34 | CC1c2nc3ccccc3n2C(CC(=O)NCc2ccccn2)C(=O)N1Cc1ccccc1 (stereo not given) | 0
35 | CN(c1cccc(NS(=O)(=O)c2cccs2)c1)S(C)(=O)=O | 0
36 | O=C(Nc1ccc(N2CCOCC2)c(Cl)c1)c1ccc(Br)o1 | 0
37 | CS(=O)(=O)N(CC(=O)N1CCCCCC1)c1ccc(Br)cc1 | 0
38 | Cc1cc(O)c(-c2cc(C(=O)Nc3ccc(S(=O)(=O)N4CCOCC4)cc3)[nH]n2)cc1C | 0
39 | CCc1cn([C@H]2C[C@H](O)[C@@H](CO)O2)c(=O)[nH]c1=O | 0
40 | O=C1CC(N2CCOCC2)C(=O)N1c1ccccc1Cl (stereo not given) | 1

Reference: PubChem BioAssay
